High-throughput results: PubChem, National Center for Advancing Translational Sciences (NCATS)
ClpP mod = qHTS Assay for Activators of ClpP. ATP-dependent Clp protease proteolytic subunit (Bacillus subtilis (strain 168)), P80244. purified B. subtilis ClpP, FRET peptide cleavage, 20 min. Potency, µM (highest dose often 57.5 µM), without a hit: at the top dose activity change, negative = active. actives 1.9% (n = 340,000). AID 651965, 2013; active = well fitted falling curve with a large enough effect; inconclusive = small, poorly fitted or top-dose-only effect; inactive = no such curve, though single readings can be large or run the other way; note: potency is the fitted concentration of half-maximal effect; the source files actives as falling curves though it sought activators and does not explain the sign; nearly all actives have a fitted effect of over 65% in size
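ClpP 10 microg/mL final, pH 8 Tris/KCl buffer with BSA, glycerol, Tween-20; compound pinned in; FRET-FV substrate; RT 20 min; Ex320/Em430; ΔFRET vs ADEP 5.8 microM, DMSO, no enzyme.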
D3 ag = activates the human D3 dopamine receptor; D3R DiscoveRx beta-arrestin cells, luminescence, 90 min; max activation, %; actives 0.58% (n = 410,000); AID 652048; in the data active = max activation above about 30%; note: 0% is about no effect
Target sequence (P35462 whole entry, looked up): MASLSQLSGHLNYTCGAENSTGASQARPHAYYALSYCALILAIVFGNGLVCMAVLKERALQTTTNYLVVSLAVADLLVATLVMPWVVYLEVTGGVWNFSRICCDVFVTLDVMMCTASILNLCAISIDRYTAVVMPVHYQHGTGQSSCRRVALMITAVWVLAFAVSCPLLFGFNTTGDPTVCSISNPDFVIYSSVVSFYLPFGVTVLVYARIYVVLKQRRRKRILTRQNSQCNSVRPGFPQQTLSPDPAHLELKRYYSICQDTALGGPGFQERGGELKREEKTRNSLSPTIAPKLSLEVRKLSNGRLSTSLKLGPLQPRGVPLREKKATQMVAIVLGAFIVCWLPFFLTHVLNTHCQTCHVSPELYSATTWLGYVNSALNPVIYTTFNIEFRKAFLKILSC
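Cells at 1500/well, incubated overnight, then treated with pinned compounds (dopamine as control) for 90 min at 37 degrees C. DiscoveRx reagent added for 30 - 60 minutes at room temperature; luminescence read.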
IL1B secr inh = inflammasome signaling inhibition, IL-1 beta readout. actives 4.7% (n = 360,000). activity change, % at 57.5 µM. THP-1 LPS/ATP IL-1B secretion, AlphaLISA, 16 h; stronger effect = lower value; in the data active = activity change below about -50%; inconclusive = mostly about -30% to -49%; note: % is set by controls: 0 for no effect and ±100 for the full control effect
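THP-1 cells pretreated 1 hr with compounds (up to 57.5 uM final), then stimulated with LPS (250 ng/mL final) plus ATP (1.25 mM final); secreted IL-1B measured by AlphaLISA after 16 hr, decreased signal indicating inhibition.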
TDP1 cell noCPT = qHTS for Inhibitors of human tyrosyl-DNA phosphodiesterase 1 (TDP1): qHTS in cells in absence of CPT. DT40 Tdp1-/- hTDP1 cells, no CPT, ATP luminescence, 48 h. Potency, µM (highest dose often 46.2 µM), without a hit: top-dose activity change, negative = growth inhibition, usual class: inhibitors. actives 15% (n = 420,000); note: potency is the fitted concentration of half-maximal effect; % is set by controls: 0 for no effect and ±100 for the full control effect; nearly all actives have a fitted effect of over 55% in size
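Seeded 400 DT40-hTDP1 cells/well (vehicle DMSO, no 20 nM CPT); pinned compounds; ≥48 hr at 37 °C; CellTiter-Glo luminescence as viability measure.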
D3 antag = D3 dopamine receptor (human) antagonism; P35462; D3R cells, DiscoveRx beta-arrestin luminescence, antagonist mode; stronger effect = lower value; max response, negative = inhibition, %; actives 2.5% (n = 360,000); AID 652054; in the data active = max response below about -50%; inconclusive = no clear call, values can overlap the other calls; note: % is set by controls: 0 for no effect and ±100 for the full control effect
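Cells plated overnight at 1500 cells/well, then exposed to library compounds with dopamine controls for 90 minutes at 37 degrees C. DiscoveRx reagent added for 30–60 minutes at room temperature; luminescence read, quantitative HTS format.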
TDP1 cell CPT = growth inhibition of DT40 Tdp1-/-;hTDP1 cells with camptothecin (screen for TDP1 inhibitors); chicken DT40 Tdp1-/-;hTDP1 cells + 20 nM CPT, ATP luminescence, 48 h; actives 12% (n = 420,000); Potency, µM (series often up to 46.2 µM), for the others: at the highest dose activity change, negative = growth inhibition, usual class: inhibitors; note: potency is the fitted concentration of half-maximal effect; % is set by controls: 0 for no effect and ±100 for the full control effect; nearly all actives have a fitted effect of over 55% in size
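Chicken DT40 Tdp1-/- cells complemented with human TDP1, 400 cells/well, exposed to compounds plus 20 nM camptothecin for at least 48 h at 37 C; viability read as ATP content by CellTiter-Glo luminescence.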
ClpP validation = validation of B. subtilis ClpP protease hits (inhibitors); AID 743245; purified B. subtilis ClpP, FRET-FV substrate cleavage, 20 min; Potency, µM (series often up to 57.5 µM), inactives show at the highest dose activity change, negative = inhibition, usual class: inhibitors; actives 40% (n = 470); shares compounds with ClpP mod; note: potency is the fitted concentration of half-maximal effect; % is set by controls: 0 for no effect and ±100 for the full control effect; nearly all actives have a fitted effect of over 70% in size
The depositor's hits bear a star; u = inconclusive; x = not tested or not shown. The list is a sample of the results. Unless noted, calls come from the whole dose curve; as a rule, active = well fitted inhibition curve with a large enough effect; inconclusive = small, poorly fitted or top-dose-only effect; inactive = flat fitted curve, though single readings scatter.

SMILES	ClpP mod	D3 ag	IL1B secr inh	TDP1 cell noCPT	D3 antag	TDP1 cell CPT	ClpP validation
CCOC(=O)c1cc2occc2n1CC(=O)N1CCCc2ccccc21	96%	6	-14	u	-1	u	0%
CCOC(=O)c1cnc2ccccc2c1Nc1cccc(C(=O)O)c1	x	4	35	-3%	12	2%	x
COc1ccccc1Cc1nc2ccccc2nc1SCC(=O)N1CCN(c2ccccc2)CC1	0%	-5	x	23µM*	x	21µM*	x
CCN(Cc1nc(-c2cccc(C)c2)no1)C(=O)c1ccc2c(c1)OCO2	8.9µM*	-21	-69*	-6%	-7	-5%	-1%
COc1ccc(NC2=CC(c3ccc(F)cc3)N(c3ccc(OC)cc3)C2=O)cc1 (centres undefined)	94%	1	3	-28%	0	-18%	u
COc1cccc(CN(C)C(=O)c2ccc(COc3ccc(Cl)cc3)cc2)c1OC	x	12	u	u	-1	u	x
Cc1ccccc1C(=O)Oc1cc(-c2ccc3c(c2)OCO3)cc(=O)c2c(C)oc(C)c12	0%	6	x	u	x	u	x
COc1ccc(-c2cc(C(=O)Nc3c(Cl)cc(Cl)cc3Cl)c3ccccc3n2)cc1OC	230%	1	20	u	24	u	22µM*
Cc1ccc2c(=O)cc(C(=O)Nc3c(C)n(C)n(-c4ccccc4)c3=O)oc2c1C	-8%	6	x	-6%	x	2%	x
COc1ccc(S(=O)(=O)N2CCOCC2)cc1NC(=O)c1ccccc1-c1ccc(C(F)(F)F)cc1	51%	-5	26	u	-5	u	u
O=C(CCS(=O)(=O)Cc1ccccc1)N1CCc2ccccc2C1	1%	4	54	-12%	24	u	x
CCc1ccccc1NS(=O)(=O)c1cc2c(cc1C)n(C)c(=O)c(=O)n2C	2%	0	22	-23%	-13	-23%	x
O=C1C[C@@H]2C(=O)N(c3ccccc3)C(=O)[C@@H]2[C@@H]2CN(S(=O)(=O)c3ccccc3)[C@@H](c3ccccc3)[C@H]12	2%	-5	13	-9%	-1	-15%	x
Cc1ccc(OCC(O)CNCc2ccccc2)cc1C (centres undefined)	x	-13	u	u	u	u	x
Fc1ccc(-c2cc3nc(-c4ccccc4)cc(N4CCOCC4)n3n2)cc1	3.5µM*	14	-3	23µM*	6	13µM*	34µM*
CNC(=O)c1ccc(-c2ccccc2)s1	3.5µM*	-3	-4	-16%	9	-3%	27µM*
COc1ccc(NC(=O)C2c3ccccc3OCC(=O)N2Cc2ccc3c(c2)OCO3)cc1 (centres undefined)	0%	-2	1	u	11	-15%	x
C=CCNC(=O)N1CCc2[nH]c3ccc(F)cc3c2C1	-9%	0	-7	3%	0	3%	x
COC(=O)c1ccc(C)cc1	-4%	2	-8	5%	12	0%	x
CSc1ccc(NC(=O)NCc2cccnc2)cc1	-1%	-25	-22	2%	-21	6%	x
CC(C)N1CC(C(=O)Nc2ccc(F)c(Cl)c2)CC1=O (centres undefined)	-1%	4	u	11%	9	2%	x
COc1ccc(C)cc1S(=O)(=O)N1CCCC(N2CCOCC2)C1 (centres undefined)	-1%	-11	0	8%	-4	3%	x
Clc1ccc(N2N=C(c3cccs3)CC2c2ccco2)cc1 (centres undefined)	3.5µM*	-4	17	-13%	2	u	27µM*
